Assay results taken from PubChem BioAssay (NCI).
Compounds without any hit were thinned out: in the full panel of roughly 79,000, 15% have a hit. Calls of active or inactive are those of the source. Rule as the data show it: active = growth inhibition above about 70%; inactive = the rest.

Tests used:
[1] = NCI Yeast Anticancer Drug Screen. Data for the rad52 strain (AID 147);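 also: 0% = growth of vehicle-treated control cultures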; settings: S. cerevisiae rad52 mutant growth inhibition, active compounds read high
Method in brief: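 Compounds are applied to a genetically defined yeast strain lacking normal DNA damage repair, and inhibition of growth is expressed relative to cultures given vehicle only.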

[2] = NCI Yeast Anticancer Drug Screen. Data for the wt1 strain (AID 149);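 also: 0% = growth of vehicle-treated wt1 cultures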; settings: S. cerevisiae wt1 strain (SPY 50644) growth inhibition, active compounds read high
Method in brief: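 Vehicle-normalised growth inhibition; strain wt1; compound exposure.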

[3] = NCI Yeast Anticancer Drug Screen. Data for the rad50EPP+ strain (AID 151);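 also: 0% = growth of vehicle-treated control cultures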; settings: S. cerevisiae rad50 mutant strain, active compounds read high
Method in brief: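 Compounds were applied to the rad50EPP+ yeast strain, which bears a defined DNA repair alteration, and growth inhibition was determined relative to vehicle-treated cultures.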

[4] = NCI Yeast Anticancer Drug Screen. Data for the mgt1 strain (AID 153); settings: S. cerevisiae mgt1 mutant growth inhibition, active compounds read high
Method in brief: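 Strain: mgt1 yeast, one of a set carrying defined DNA damage repair or cell cycle control alterations. Compound-treated growth compared with vehicle.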

[5] = NCI Yeast Anticancer Drug Screen. Data for the rad50 strain (AID 155);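 also: 0% = growth of vehicle-only cultures of the same strain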; settings: S. cerevisiae rad50 strain growth inhibition, active compounds read high
Method in brief: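 A DNA repair-deficient yeast mutant serves as the test organism; compound-induced growth inhibition is calculated against vehicle-treated cells.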

[6] = NCI Yeast Anticancer Drug Screen. Data for the mec2-1 strain (AID 157); settings: S. cerevisiae mec2-1 strain, active compounds read high
Method in brief: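 Strain: mec2-1 (DNA repair/cell cycle alteration). Compound exposure, then growth measured; inhibition expressed relative to vehicle.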

[7] = NCI Yeast Anticancer Drug Screen. Data for the rad14 strain (AID 159);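 also: 0% = growth of vehicle-treated control cultures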; settings: S. cerevisiae rad14 strain growth inhibition, active compounds read high
Method in brief: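 Vehicle-treated cultures served as the baseline for growth inhibition of a DNA repair-mutant yeast strain exposed to each compound.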

[8] = NCI Yeast Anticancer Drug Screen. Data for the sgs1 mgt1 strain (AID 161);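 also: 0% = growth of cultures given vehicle only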; settings: S. cerevisiae sgs1 mgt1 strain, active compounds read high
Method in brief: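 Test agents were incubated with a DNA-repair-mutant yeast strain. Growth was then read and compared against vehicle-treated controls.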

[9] = NCI Yeast Anticancer Drug Screen. Data for the CLN2oe strain (AID 163);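 also: 0% = growth of vehicle-only control cultures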; settings: S. cerevisiae CLN2oe strain, active compounds read high
Method in brief: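 Growth of a genetically modified yeast strain is measured after compound exposure and compared with cultures given vehicle alone.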

[10] = NCI Yeast Anticancer Drug Screen. Data for the cln2 rad14 strain (AID 165);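 also: 0% = growth equal to vehicle treated cultures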; settings: S. cerevisiae cln2 rad14 strain, active compounds read high
Method in brief: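 Compounds are applied to the cln2 rad14 yeast strain, and growth is then compared with that of vehicle-treated cultures to give inhibition.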

[11] = NCI Yeast Anticancer Drug Screen. Data for the bub3 strain (AID 167); settings: S. cerevisiae bub3 mutant strain, active compounds read high
Method in brief: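 Inhibition values come from growth of compound-treated mutant yeast normalised to vehicle-treated controls.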

[12] = NCI Yeast Anticancer Drug Screen. Data for the wt2 strain (AID 169);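 also: 0% = growth of vehicle-treated yeast cultures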; settings: S. cerevisiae wt2 strain growth inhibition, active compounds read high
Method in brief: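 This strain belongs to a panel of yeast strains with defined genetic alterations in DNA damage repair or cell cycle control. Compounds are applied, and growth inhibition is measured against vehicle-treated cultures.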

[13] = NCI Yeast Anticancer Drug Screen. Data for the mlh1 strain (AID 171);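 also: 0% = growth of vehicle-treated control cultures of the same strain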; settings: S. cerevisiae mlh1 strain growth inhibition, active compounds read high
Method in brief: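 Growth of the mutant yeast strain after compound exposure, expressed as inhibition relative to vehicle-only controls.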

[14] = NCI Yeast Anticancer Drug Screen. Data for the sgs1 strain (AID 173);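 also: 0% = growth of vehicle-only control cultures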; settings: S. cerevisiae sgs1 mutant, active compounds read high
Method in brief: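 Growth of a yeast strain bearing a defined genetic alteration is measured after compound treatment. Inhibition is expressed relative to vehicle-only controls.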

[15] = NCI Yeast Anticancer Drug Screen. Data for the mlh1 rad18 strain (AID 175); settings: S. cerevisiae mlh1 rad18 strain growth inhibition, active compounds read high
Method in brief: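 Read-out is yeast growth inhibition, calculated against vehicle-only controls. The compound was applied to a strain engineered with DNA damage repair alterations.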

[16] = NCI Yeast Anticancer Drug Screen. Data for the rad18 strain (AID 177); settings: S. cerevisiae rad18 mutant growth inhibition, active compounds read high
Method in brief: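 Growth of the mutant yeast strain after compound exposure, normalised to vehicle-only cultures.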

[17] = at 5.0 µM (retest, dose inferred, filed as 0.5)
[18] = at 50.0 µM (retest, dose inferred, filed as 5.0)

Measured: growth inhibition

COc1ccc2cc3c4cc5c(cc4cc[n+]3cc2c1OC)OCO5
active: [1]; at 11.0 µM 75% | [1]; at 33.0 µM 94% | [1]; at 100.0 µM 97% | [2]; at 33.0 µM 84% | [2]; at 100.0 µM 95% | [3]; at 33.0 µM 77% | [3]; at 100.0 µM 88% | [4]; at 33.0 µM 89% | [4]; at 100.0 µM 97% | [5]; at 3.7 µM 70% | [5]; [17] 76% | [5]; at 11.0 µM 88% | [5]; at 33.0 µM 94% | [5]; [18] 96% | [5]; at 50.0 µM 97.1% | [5]; at 100.0 µM 97% | [6]; at 33.0 µM 89% | [6]; [18] 97% | [6]; at 50.0 µM 92.2% | [6]; at 100.0 µM 97% | [7]; at 11.0 µM 78% | [7]; at 33.0 µM 96% | [7]; at 100.0 µM 98% | [8]; [18] 97% | [8]; at 50.0 µM 93.3% | [9]; at 33.0 µM 79% | [9]; at 100.0 µM 97% | [10]; [18] 94% | [10]; at 50.0 µM 89.2% | [11]; at 33.0 µM 88% | [11]; [18] 96% | [11]; at 50.0 µM 97.6% | [11]; at 100.0 µM 98% | [12]; at 33.0 µM 87% | [12]; at 100.0 µM 97% | [13]; at 33.0 µM 87% | [13]; at 100.0 µM 97% | [14]; at 11.0 µM 83% | [14]; at 33.0 µM 96% | [14]; at 100.0 µM 98% | [15]; [18] 97% | [15]; at 50.0 µM 97% | [16]; at 33.0 µM 89% | [16]; at 100.0 µM 97%
inactive: [1]; at 1.2 µM 22% | [1]; at 3.7 µM 48% | [2]; at 1.2 µM 8% | [2]; at 3.7 µM 29% | [2]; at 11.0 µM 50% | [3]; at 1.2 µM 0% | [3]; at 3.7 µM 20% | [3]; at 11.0 µM 60% | [4]; at 1.2 µM 15% | [4]; at 3.7 µM 39% | [4]; at 11.0 µM 62% | [5]; at 1.2 µM 33% | [6]; at 1.2 µM 9% | [6]; at 3.7 µM 32% | [6]; [17] 57% | [6]; at 11.0 µM 55% | [7]; at 1.2 µM 18% | [7]; at 3.7 µM 46% | [8]; [17] 68% | [9]; at 1.2 µM 13% | [9]; at 3.7 µM 29% | [9]; at 11.0 µM 49% | [10]; [17] 55% | [11]; at 1.2 µM 6% | [11]; at 3.7 µM 19% | [11]; [17] 43% | [11]; at 11.0 µM 46% | [12]; at 1.2 µM 38% | [12]; at 3.7 µM 32% | [12]; at 11.0 µM 62% | [13]; at 1.2 µM 12% | [13]; at 3.7 µM 31% | [13]; at 11.0 µM 53% | [14]; at 1.2 µM 24% | [14]; at 3.7 µM 28% | [15]; [17] 63% | [16]; at 1.2 µM 8% | [16]; at 3.7 µM 28% | [16]; at 11.0 µM 53%
